About 300 (9.4%) of roughly 3,200 compounds showed activity. For the sample, actives were picked, then their nearest neighbours and some compounds at random.
Test system: A673/TR/shEF
Assay: cell viability (LOESS-normalised, relative to median of negative controls) (log2 ratio); higher = more viable cells (less compound effect), active = hit call of the paper (over 3 MAD below the median)
Conditions: treatment time: 72 h
Outline: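 Doxycycline, present or absent from 24 h before compounds, was used to induce EWS-FLI1 shRNA knockdown in A673/TR/shEF Ewing sarcoma cells at 1,500 per well in 384-well plates. Cells then received library compounds at two or more concentrations, or DMSO controls, for three days. Viability was measured by CellTiter-Glo luminescence on an Envision reader, and per-plate LOESS correction, division by the negative-control median and log2 transformation followed.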

[1] = 0.25 µM, library screen: screen2, EWS-FLI1 expression: high (no doxycycline)
[2] = 0.25 µM, library screen: screen2, EWS-FLI1 expression: low (doxycycline-induced shRNA knockdown)
[3] = 2.5 µM, library screen: screen2, EWS-FLI1 expression: high (no doxycycline)
[4] = 2.5 µM, library screen: screen2, EWS-FLI1 expression: low (doxycycline-induced shRNA knockdown)
[5] = 0.25 µM, library screen: screen1, EWS-FLI1 expression: high (no doxycycline)
[6] = 0.25 µM, library screen: screen1, EWS-FLI1 expression: low (doxycycline-induced shRNA knockdown)
[7] = 2.5 µM, library screen: screen1, EWS-FLI1 expression: high (no doxycycline)
[8] = 2.5 µM, library screen: screen1, EWS-FLI1 expression: low (doxycycline-induced shRNA knockdown)
[9] = 0.025 µM, library screen: screen1, EWS-FLI1 expression: high (no doxycycline)
[10] = 0.025 µM, library screen: screen1, EWS-FLI1 expression: low (doxycycline-induced shRNA knockdown)
[11] = 25 µM, library screen: screen1, EWS-FLI1 expression: high (no doxycycline)
[12] = 25 µM, library screen: screen1, EWS-FLI1 expression: low (doxycycline-induced shRNA knockdown)

Measured: cell viability (log2)

CCCN(CCC)CCc1cccc2c1CC(=O)N2
active: [1] -0.0806 | [2] -0.203 | [3] -3.18 | [4] -2.79

CCN1C(=O)/C(=C/c2c(N3CCN(C)CC3)nc3ccccn3c2=O)SC1=S
inactive: [5] 0.0782 | [6] 0.0798 | [7] 0.126 | [8] 0.0777

COc1ccc(-c2nn(-c3ccccc3)cc2C=O)cc1[N+](=O)[O-]
inactive: [5] 0.000395 | [6] 0.0393 | [7] 0.0878 | [8] 0.0816

O=C(Nc1ccccn1)c1cc(-c2ccccc2)nc2ccccc12
inactive: [5] 0.083 | [6] -0.00975 | [7] 0.0888 | [8] -0.0311

Cc1cc2ncc(-c3ccccc3)nc2cc1C
inactive: [9] 0.21 | [10] 0.0761 | [5] 0.265 | [6] 0.0996 | [8] 0.141 | [12] 0.0902
active: [7] -0.0894 | [11] -0.147

C=C(c1ccccc1)c1cc(O)c(OC)cc1O
inactive: [5] -0.0139 | [6] -0.00424 | [7] 0.0356 | [8] 0.0603

COc1ccccc1N(C(N)=O)c1nc(-c2cccnc2)nc2ccccc12
inactive: [1] 0.155 | [2] 0.0439 | [3] 0.275 | [4] 0.0633

COc1cc2ncc(-c3ccccc3)nc2cc1OC
active: [11] -0.157
inactive: [9] 0.165 | [10] -0.00441 | [5] 0.202 | [6] 0.0199 | [1] 0.139 | [2] 0.0671 | [7] -0.0715 | [8] 0.188 | [3] 0.212 | [4] 0.201 | [12] 0.175

CC1=C(C(=O)OCC2CCCO2)C(c2coc3ccccc3c2=O)C2=C(CCCC2=O)N1 (configuration not stated)
inactive: [5] 0.0728 | [6] 0.022 | [7] 0.00147 | [8] 0.0061

COc1ccc2c(c1)OC1CC1(c1ccccc1OC)C2=O (configuration not stated)
inactive: [5] 0.0685 | [6] 0.0535 | [7] 0.0294 | [8] 0.0412

COc1ccc(OC)c(CN2CCN(Cc3ccco3)CC2)c1
inactive: [5] 0.136 | [6] 0.00829 | [7] 0.0712 | [8] 0.0546

C=C1C[C@]23C[C@@]1(O)CC[C@H]2[C@@]12C=C[C@H](O)C(C)(C(=O)O1)[C@H]2[C@@H]3C(=O)O
inactive: [5] 0.0797 | [6] -0.049 | [7] 0.109 | [8] 0.00256

CC(C)C[C@H](NC(=O)[C@H](O)[C@H](N)Cc1ccccc1)C(=O)O
inactive: [1] 0.14 | [2] 0.0402 | [3] 0.0931 | [4] 0.0118

CC(C)C[C@H](NC(=O)[C@H](Cc1ccccc1)NC(=O)c1cnccn1)B(O)O
active: 0.103 µM, library screen: screen3, EWS-FLI1 expression: high (no doxycycline) -0.242 | 0.308 µM, library screen: screen3, EWS-FLI1 expression: high (no doxycycline) -2.56 | 0.308 µM, library screen: screen3, EWS-FLI1 expression: low (doxycycline-induced shRNA knockdown) -0.914 | 0.926 µM, library screen: screen3, EWS-FLI1 expression: high (no doxycycline) -3.95 | 0.926 µM, library screen: screen3, EWS-FLI1 expression: low (doxycycline-induced shRNA knockdown) -1.75 | 2.8 µM, library screen: screen3, EWS-FLI1 expression: high (no doxycycline) -4.24 | 2.8 µM, library screen: screen3, EWS-FLI1 expression: low (doxycycline-induced shRNA knockdown) -4.06 | 8.3 µM, library screen: screen3, EWS-FLI1 expression: high (no doxycycline) -4.26 | 8.3 µM, library screen: screen3, EWS-FLI1 expression: low (doxycycline-induced shRNA knockdown) -3.84 | 25 µM, library screen: screen3, EWS-FLI1 expression: high (no doxycycline) -4.26 | 25 µM, library screen: screen3, EWS-FLI1 expression: low (doxycycline-induced shRNA knockdown) -4.16
inactive: 0.103 µM, library screen: screen3, EWS-FLI1 expression: low (doxycycline-induced shRNA knockdown) -0.0845

CC(C)C[C@H](NC(=O)[C@@H](O)[C@H](N)Cc1ccccc1)C(=O)O
inactive: [1] 0.185 | [2] -0.00499 | [3] 0.106 | [4] 0.0581

O=C(Nc1ccccc1Cl)C1c2ccccc2Oc2ccccc21
inactive: [5] 0.0923 | [6] 0.0427 | [7] 0.118 | [8] 0.00942

COC1CCC2(C)C(CCC3C2CCC2(C)C(C(C)CCCC(C)C)CCC32)C1 (configuration not stated)
inactive: [5] -0.00918 | [6] 0.0236 | [7] 0.0903 | [8] 0.091

CCN1CCCC(OC(=O)C(c2ccccc2)c2ccccc2)C1 (configuration not stated)
inactive: [5] 0.0616 | [6] 0.0736 | [7] 0.223 | [8] -0.0423

CCCCOc1ccc(OCCCN2CCOCC2)cc1
inactive: [5] 0.172 | [6] 0.0279 | [7] 0.124 | [8] 0.0578

CCCCCCCCCC(=O)NC(CN1CCOCC1)C(O)c1ccccc1 (configuration not stated)
active: [1] -0.53 | [2] -0.533 | [3] -1.39 | [4] -2.57

Cc1ccc(C(=O)NCCSc2ccccn2)cc1
inactive: [5] 0.109 | [6] 0.00816 | [7] 0.117 | [8] -0.0564

Cn1cnnc1SCC(=O)N1c2ccccc2C(C)(c2ccccc2)CC1(C)C (configuration not stated)
inactive: [5] 0.078 | [6] 0.058 | [7] 0.127 | [8] 0.198

C[C@@H]1CC[C@H]2[C@](C)(CO)[C@@H](O)CC[C@]2(C)[C@@]12CC[C@@](CO)(CCO)O2
inactive: [5] 0.0457 | [6] -0.0603 | [7] 0.0942 | [8] 0.112

CC(C)(C)c1onc(OCP(=O)(O)O)c1CC(N)C(=O)O (configuration not stated)
inactive: [1] -0.0656 | [2] 0.0767 | [3] 0.0137 | [4] 0.0837

N=C(N)c1ccc(N)cc1
inactive: [1] 0.132 | [2] 0.0859 | [3] 0.0987 | [4] 0.121

N=C1C=CC(=C(c2ccc(N)cc2)c2ccc(N)cc2)C=C1
active: [5] -0.412 | [6] -0.563 | [7] -3.76 | [8] -3.35

CCOC(=O)c1ccc(N)cc1
inactive: [5] 0.113 | [6] 0.151 | [7] 0.0778 | [8] 0.18

CC(C)c1c(O)c(-c2cc3c(c(C(C)C)c2O)CCC2C(C)(C)CCCC32C)cc2c1CCC1C(C)(C)CCCC21C (configuration not stated)
inactive: [5] 0.108 | [6] 0.109 | [7] 0.0993 | [8] 0.112

— the supplement of paper PMC6089552
